Experimental data taken from PubChem BioAssay (NCATS).
Results filed as inconclusive are left out. Entries that show only a call come without a potency. Active and inactive are the calls of the source. Calls follow the shape of the dose curve; as a rule, active = well fitted inhibition curve with a large enough effect; inconclusive = small, poorly fitted or top-dose-only effect; inactive = flat fitted curve, though single readings scatter.

The molecules below were run against Calcium and integrin-binding protein 1 (Homo sapiens) (UniProt Q99828) (assay: Primary qHTS for Identification of Calcium Integrin Binding Protein 1 (CIB1) Competitor (AID 1508620;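 also: GST tagged CIB1 binding a fluorescein labelled alphaIIb integrin peptide tracer; top concentration of the series differs between compounds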)). Settings: CIB1-GST / FITC-alphaIIb peptide fluorescence polarization; series mostly up to 114 µM.
How it was run: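 CIB1-GST (1 uM final) and compound incubated 15 min at room temperature before adding FITC-alphaIIb peptide tracer (100 nM final). Competition for binding read by fluorescence polarization (ex 480, em 540) after another 15 min at room temperature.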

Sequence of Calcium and integrin-binding protein 1 (Homo sapiens) (Q99828 whole entry, looked up): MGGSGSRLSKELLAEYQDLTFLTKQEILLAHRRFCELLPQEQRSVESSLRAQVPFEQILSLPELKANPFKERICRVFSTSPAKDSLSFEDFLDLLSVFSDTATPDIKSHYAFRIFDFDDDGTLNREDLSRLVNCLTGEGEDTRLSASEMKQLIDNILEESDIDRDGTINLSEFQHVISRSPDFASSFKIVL

| SMILES | Potency |
| --- | --- |
| Cc1cc(C)nc(NC(=S)N2CCN(c3cccc(S(C)=O)c3)CC2)c1 (stereo not drawn) | inactive |
| S=P(c1ccccc1)(c1ccccc1)c1nc(CCCc2ccccc2)n2ccccc12 | inactive |
| CC(=O)Nc1sc2c(c1-c1cccs1)CCNC2 | inactive |
| Cc1scc2c1C(=O)NS2(=O)=O | inactive |
| COc1cccc(-c2csc3ncnc(Sc4nnnn4C)c23)c1 | inactive |
| COc1ccc(C(=O)Nc2ccc(-c3nc4ccccc4[nH]3)cc2)cc1C(F)(F)F | inactive |
| COc1cc(OC)cc(-c2nnc3n2N=C(c2ccccc2OC)CS3)c1 | inactive |
| COCCNc1cc2c(cc1[S+](=O)([O-])Nc1ccc(C)c(C)c1)CCC(=O)N2 | inactive |
| Cc1ccc(NC(=O)CN2C(=O)N/C(=C\c3ccco3)C2=O)cc1 | inactive |
| COc1ccc(CN(Cc2ccccc2)C(=O)c2ccccc2N)cc1COc1ccc(NC(C)=O)cc1 | inactive |
| CC(C)Oc1ccc(C(=O)Nc2ccc(-c3nc4ccccc4[nH]3)cc2)cc1 | inactive |
| COc1ccc(C2Nc3ccccc3C(=O)N2Cc2ccccn2)cc1COc1c(C)cccc1C (stereo not drawn) | inactive |
| CC(Cc1cnccn1)Nc1cnc2c(O)ccc(C(=O)O)c2c1 (stereo not drawn) | inactive |
| O=S(=O)(c1cccc(F)c1)N1CCN(S(=O)(=O)c2ccc3c(c2)OCCO3)CC1 | inactive |
| c1nc(NCC2CCCCC2)c2cc(-c3ccc4c(c3)OCO4)ccc2n1 | inactive |
| COC(=O)c1ccc(O)c2ncc(N(C)C)cc12 | inactive |
| COc1ccc(-c2c(NC(C)=O)sc3c2CCNC3)cc1 | inactive |
| C=Cc1nc(Nc2cc(F)cc(F)c2)nc(NC2CCCC2)n1 | inactive |
